According to the supplement of paper PMC9023506:
Structures can show the parent of a compound that is named as a salt.

system: Danio rerio larvae (5 dpf); assay: activity during period 15 (no stimuli), difference vs DMSO (percentage points (treated minus DMSO)); higher = more of the behaviour than the DMSO vehicle control; settings: 10 µM; exposure time: 3 h pre-incubation + 3 h imaging
Protocol: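 5-dpf wild-type zebrafish larvae were imaged in 96-well plates. They were treated with 190 Tocris FDA-approved drugs at 10 µM (1 µl/ml DMSO) for 3 h before and 3 h during imaging at 28.5 °C, 48 larvae per drug. Automated image analysis gave % time moving and optomotor responses. Values are drug group mean minus DMSO vehicle mean (n=844), in percentage points, for 10 behaviours.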

Row | SMILES | activity during period 15
1 | CN(C)CC/C=C1/c2ccccc2COc2ccc(CC(=O)O)cc21 [Olopatadine hydrochloride] | -6.62
2 | OCc1cc(C(O)CNCCCCCCOCCCCc2ccccc2)ccc1O (stereo not given) [Salmeterol xinafoate] | 23.9
3 | C#CCN[C@@H]1CCc2ccccc21 [Rasagiline mesylate] | -1.03
4 | C[C@]12CC[C@@H]3c4ccc(O)cc4C[C@@H](CCCCCCCCC[S+]([O-])CCCC(F)(F)C(F)(F)F)[C@H]3[C@@H]1CC[C@@H]2O (stereo not given in full) | 4.53
5 | COc1ccccc1OCC(O)CN1CCN(CC(=O)Nc2c(C)cccc2C)CC1 (stereo not given) [Ranolazine dihydrochloride] | 3.22
6 | Nc1nc2c(ncn2COCCO)c(=O)[nH]1 [Acyclovir] | -4.38
7 | O=C(c1ccc(OCCN2CCCCC2)cc1)c1c(-c2ccc(O)cc2)sc2cc(O)ccc12 [Raloxifene hydrochloride] | -8.58
8 | CC(C)c1ccc2oc3nc(N)c(C(=O)O)cc3c(=O)c2c1 [Amlexanox] | 7.93
9 | CN(C)CCc1c[nH]c2ccc(Cn3cncn3)cc12 [Rizatriptan benzoate] | -3.72
10 | O=C1CCc2ccc(OCCCCN3CCN(c4cccc(Cl)c4Cl)CC3)cc2N1 [Aripiprazole] | 4.18
11 | CCCC1O[C@@H]2C[C@H]3[C@@H]4CCC5=CC(=O)C=C[C@]5(C)[C@H]4[C@@H](O)C[C@]3(C)[C@]2(C(=O)CO)O1 (stereo not given in full) [Budesonide] | 5.26
12 | Cc1nnc(C(C)C)n1C1C[C@H]2CC[C@@H](C1)N2CC[C@H](NC(=O)C1CCC(F)(F)CC1)c1ccccc1 (stereo in doubt) [Maraviroc] | -3.11
13 | Brc1c(NC2=NCCN2)ccc2nccnc12 | -19.4
14 | C[C@H]1O[C@H](O[C@H]2[C@H](O)[C@@H](O)[C@@H](O[C@H]3[C@H](O)[C@@H](O)C(O)O[C@@H]3CO)O[C@@H]2CO)[C@H](O)[C@@H](O)[C@@H]1N[C@H]1C=C(CO)[C@@H](O)[C@H](O)[C@H]1O (stereo not given in full) [Acarbose] | 1.42
15 | CC(C)(C(=O)c1cccnc1)c1cccnc1 [Metyrapone] | -7.26
16 | CN(C)CCC[C@@]1(c2ccc(F)cc2)OCc2cc(C#N)ccc21 [Escitalopram oxalate] | -18.3
17 | Cc1ccsc1C(=CCCN1CCC[C@@H](C(=O)O)C1)c1sccc1C [Tiagabine hydrochloride] | 10.4
18 | CCCc1nc2c(C)cc(-c3nc4ccccc4n3C)cc2n1Cc1ccc(-c2ccccc2C(=O)O)cc1 [Telmisartan] | -7.63
19 | C=C1[C@H](CO)[C@@H](O)C[C@@H]1n1cnc2c(=O)[nH]c(N)nc21 [Entecavir] | -0.773
20 | CCc1nc(N)nc(N)c1-c1ccc(Cl)cc1 [Pyrimethamine] | -4.35

Row | SMILES | activity during period 15
21 | CN1CCN(CCCN2c3ccccc3Sc3ccc(Cl)cc32)CC1 [Prochlorperazine dimaleate] | 16.6
22 | Nc1nc(F)nc2c1ncn2[C@@H]1O[C@H](CO)[C@@H](O)[C@@H]1O [Fludarabine] | -6.57
23 | COc1cc2nc(N3CCN(C(=O)c4ccco4)CC3)nc(N)c2cc1OC [Prazosin hydrochloride] | 1.78
24 | NC(=O)c1ncn([C@@H]2O[C@H](CO)[C@@H](O)[C@H]2O)n1 [Ribavirin] | -3.78
25 | Cc1cccc(C)c1OCC(C)N (stereo not given) [Mexiletine hydrochloride] | 6.49
26 | O=C(O)C[C@H](O)C[C@H](O)/C=C/c1c(C2CC2)nc2ccccc2c1-c1ccc(F)cc1 [Pitavastatin calcium] | -4.44
27 | CC(C)c1nc(CN(C)C(=O)N[C@H](C(=O)N[C@@H](Cc2ccccc2)C[C@H](O)[C@H](Cc2ccccc2)NC(=O)OCc2cncs2)C(C)C)cs1 [Ritonavir] | -8.67
28 | Cn1cnc([N+](=O)[O-])c1Sc1ncnc2[nH]cnc12 [Azathioprine] | 8.85
29 | CN1CCN2c3ncccc3Cc3ccccc3C2C1 (stereo not given) [Mirtazapine] | 4.7
30 | Cc1nc(-c2ccc(OCC(C)C)c(C#N)c2)sc1C(=O)O [Febuxostat] | 10
31 | CC(C)[C@H]1CC[C@H](C(=O)N[C@H](Cc2ccccc2)C(=O)O)CC1 [Nateglinide] | -0.384
32 | Nc1nc(Cl)nc2c1ncn2[C@@H]1O[C@H](CO)[C@@H](O)[C@@H]1F [Clofarabine] | -4.3
33 | OC(CNCC(O)C1CCc2cc(F)ccc2O1)C1CCc2cc(F)ccc2O1 (stereo not given) [Nebivolol hydrochloride] | 14
34 | COc1ccc(-c2ccc3cc(C(=O)O)ccc3c2)cc1C12CC3CC(CC(C3)C1)C2 [Adapalene] | -3.39
35 | CCOC(=O)C1=C(C)NC(C)=C(C(=O)OC)C1c1cccc(Cl)c1Cl (stereo not given) [Felodipine] | -11.6
36 | Cc1cn([C@H]2C=C[C@@H](CO)O2)c(=O)[nH]c1=O [Stavudine] | -0.445
37 | O=c1[nH]c(=O)n([C@H]2C[C@H](O)[C@@H](CO)O2)cc1C(F)(F)F [Trifluorothymidine] | -1.33
38 | O=C(O[C@@H]1C[C@@H]2C[C@H]3C[C@H](C1)N2CC3=O)c1c[nH]c2ccccc12 [Dolasetron mesylate] | -1.51
39 | CCOC(=O)c1ncn2c1CN(C)C(=O)c1cc(F)ccc1-2 [Flumazenil] | 11.9
40 | CNC(=O)c1ccccc1Sc1ccc2c(/C=C/c3ccccn3)n[nH]c2c1 [Axitinib] | 3.22
